Results on eight compounds are retold here after PubChem BioAssay.

Calls of active or inactive are those of the source.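 The calls were made as follows, unless noted: active = NADPH fluorescence slope more negative than the mean of all samples by about 3 SD, 99.7% confidence; inactive = the rest.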

Experiment [1] can be described thus: inhibitors of TNFa-induced NFkB p65 translocation, primary screen, imaging, HUVEC, MLSMR starter and 10KST1 sets (AID 438;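 active = inhibition above 20% together with a positive visual image hit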;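 also: compound added about 3h40 before a 20 min TNFalpha stimulation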;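 as to inhibition: signal is the nuclear over cytoplasmic p65 intensity ratio per well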). To be noted: HUVEC TNFa-induced p65 nuclear translocation; cell count: measured here: nuclei count (cytotoxicity indicator), at 2.08 µM; inhibition: at 2 µM, stronger effect = higher value, 0% TNFa-plus-vehicle, 100% no-TNFa wells.
Experiment [2] is described as follows: reduction of polyQ htt aggregates in cells – imaging, exon1htt(103Q)mCFP cells, high-content imaging, primary screen (AID 483;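 active = visual image review flags a hit and inhibition of aggregation exceeds 20%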;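 also: compound exposure lasted 3 days before fixation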;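 as to nuclei count: percent of the per-plate median nuclei count of sample wells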). To be noted: exon1htt(103Q)mCFP cell line, aggregate imaging, at 2 µM; inhibition of aggregation: stronger effect = higher value; nuclei count: measured here: cell count, toxicity.
Experiment [3] can be described thus: endothelial E-selectin expression blockers – imaging, HUVEC, immunofluorescence, MLSMR starter and 10KST1 sets, primary screen (AID 487;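 active = visually confirmed hit in the image check and inhibition above 20%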;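 as to inhibition: signal is fraction of cell area covered by stained E-selectin grains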;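 as to nuclei count: 100% = median nuclei count of all wells on the same plate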). To be noted: HUVEC TNFalpha-induced E-selectin immunofluorescence imaging, at 2 µM; inhibition: stronger effect = higher value; nuclei count: measured here: cell number, toxicity.
In experiment [4] the target is Voltage-gated potassium channel subunit beta-2 (Rattus norvegicus) (UniProt P62483). Description: inhibitors of rat Kvbeta2 reductase activity – biochemical, NADPH fluorescence, primary screen (AID 622;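 active = fluorescence slope higher than the sample average by over 3 SD, cut at about -0.22 in these data, passing the limit was not always enough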;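 also: slope of raw intensity against log time taken from 70 to 1610 s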). The conditions noted are these: recombinant KvBeta, 4-cyanobenzaldehyde reduction, at 10 µM, stronger effect = higher value.
Sequence of Voltage-gated potassium channel subunit beta-2 (Rattus norvegicus) (P62483 whole entry, looked up): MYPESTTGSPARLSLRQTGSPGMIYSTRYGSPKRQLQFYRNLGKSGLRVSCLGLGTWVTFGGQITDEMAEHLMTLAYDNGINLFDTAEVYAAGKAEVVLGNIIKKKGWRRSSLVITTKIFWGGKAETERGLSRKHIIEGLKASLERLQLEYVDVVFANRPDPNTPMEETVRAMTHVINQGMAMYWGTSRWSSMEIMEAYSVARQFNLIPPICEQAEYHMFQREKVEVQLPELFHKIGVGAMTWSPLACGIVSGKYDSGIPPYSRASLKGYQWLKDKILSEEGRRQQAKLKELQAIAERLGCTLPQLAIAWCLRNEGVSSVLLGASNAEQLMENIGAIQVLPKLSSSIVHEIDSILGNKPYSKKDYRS
Experiment [5] shares this target. The experiment in a line: enhancers of rat Kvbeta2 NADPH turnover – biochemical, NADPH fluorescence, primary screen (AID 623).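 Also: fluorescence intensity change per second fitted from 20 to 320 s.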 The conditions noted are these: Recombinant KvBeta, NADPH fluorescence decrease slope, 10 min; at 10 µM; stronger effect = lower value.
Experiment [6] addresses Alpha-2C adrenergic receptor (Homo sapiens) (UniProt P18825). The experiment in a line: compounds altering alpha2C-coupled GIRK flux – cell-based, HEK293 alpha2C/GIRK1/2, thallium flux, primary screen (AID 624;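 active = fluorescence slope after compound addition differing from the mean of all screened samples at 99.7% confidence, in either direction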;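 also: slope of fluorescence ratio to pre-addition baseline per second over 15 to 24 s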). To be noted: thallium flux BTC fluorescence, at 10 µM, actives lie on both sides.
The nature of experiment [7]: blockers of RIG-like receptor reporter activation – cell-based, Sendai virus stimulus, luciferase, 10K MLSCN set, TLR/RLR signaling modifier project, primary screen (AID 602276;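 active = inhibition at or above 50% at 10 µM; inactive = inhibition below 50%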;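 also: firefly luciferase from ISG56 promoter only with Renilla not read in this screen; 0% = Sendai virus plus DMSO and 100% = medium plus DMSO without virus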). To be noted: HEK293 RL24 IRF3 luciferase reporter, at 10 µM, stronger effect = higher value. For orientation: A reporter such as luciferase makes a cellular process visible.
Experiment [8] is described as follows: TLR3 IRF3 reporter activation blockers – cell-based, poly I:C stimulus, luciferase, 10K MLSCN set, primary screen (AID 602277;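 active = inhibition of the reporter signal at or above 50%; inactive = inhibition below 50%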). To be noted: HEK293-TLR3 RL24 IRF3 luciferase reporter, at 10 µM, stronger effect = higher value.

Sequence of Alpha-2C adrenergic receptor (Homo sapiens) (P18825 whole entry, looked up): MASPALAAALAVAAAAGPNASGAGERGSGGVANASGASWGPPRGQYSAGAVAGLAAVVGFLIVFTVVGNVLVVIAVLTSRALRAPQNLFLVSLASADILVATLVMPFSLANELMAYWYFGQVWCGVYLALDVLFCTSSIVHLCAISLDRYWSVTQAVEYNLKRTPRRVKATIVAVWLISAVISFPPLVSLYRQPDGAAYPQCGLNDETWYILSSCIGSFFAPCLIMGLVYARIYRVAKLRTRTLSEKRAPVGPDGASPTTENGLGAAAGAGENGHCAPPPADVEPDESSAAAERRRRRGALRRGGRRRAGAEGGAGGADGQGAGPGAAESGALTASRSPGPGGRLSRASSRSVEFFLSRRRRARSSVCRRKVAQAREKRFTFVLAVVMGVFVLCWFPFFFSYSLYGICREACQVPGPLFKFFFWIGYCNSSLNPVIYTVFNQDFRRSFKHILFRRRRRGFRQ

As to `Cc1ccc(C)c(NC(=O)CC(NCCCN2CCOCC2)C(=O)O)c1` (stereo not drawn), in experiment [1], the cell count was 494. The inhibition is -13.6% (inactive) in experiment [1], -34.4% (inactive) in experiment [3], 19.6% (inactive) in experiment [7] and 20.7% (inactive) in experiment [8]. The inhibition of aggregation in experiment [2] was 2.6% (inactive). In addition, the nuclei count worked out at 71.5% in experiment [2] and 81.2% in experiment [3]. Besides, the fluorescence slope in experiment [4] is -0.512 (inactive). For the same compound, in experiment [5], the NADPH fluorescence slope was 3.9e-05 (inactive). For the same compound, the slope in experiment [6] is 0.00589 (inactive).
As for `CCOc1cc2[nH]c(=O)n(CCCCC(=O)NCc3ccco3)c(=O)c2cc1OCC`, in experiment [1], the cell count worked out at 394. Also, the inhibition in experiment [1] was -17.9% (inactive); in experiment [3] it was -41.6% (inactive); in experiment [7], 9.08% (inactive); in experiment [8] it was 35.9% (inactive). Also, in experiment [2], the inhibition of aggregation was -0.5% (inactive). In addition, the nuclei count in experiment [2] turned out to be 117%; in experiment [3], 110%. In experiment [4], the fluorescence slope was -0.508 (inactive). Besides, in experiment [5], the NADPH fluorescence slope was -6e-05 (inactive). The slope in experiment [6] is 0.00662 (inactive).
As for `CCOC(=O)c1ccc(N2C(=O)CC(N(C)CCc3ccc(OC)c(OC)c3)C2=O)cc1` (stereo not drawn), the cell count in experiment [1] was determined as 451. Moreover, the inhibition in experiment [1] is -7.1% (inactive); in experiment [3], -20.7% (inactive); in experiment [7], -7.6% (inactive); in experiment [8] it was 25.6% (inactive). In experiment [2], the inhibition of aggregation was 2.9% (inactive). For the same compound, the results for the nuclei count in experiment [2] and in experiment [3] were 94.2% and 117%, respectively. The fluorescence slope in experiment [4] was -0.431 (inactive). The NADPH fluorescence slope in experiment [5] is 3.6e-05 (inactive). Moreover, in experiment [6], the slope is 0.00246 (inactive).
As to `Cc1nc(N2CCc3ccccc32)[nH]c(=O)c1CCC(C)C`, the cell count in experiment [1] was 345. The inhibition in experiment [1] is -1.1% (inactive); in experiment [3], -114% (inactive); in experiment [7] it was 0.138% (inactive); in experiment [8] it was 3.18% (inactive). For the same compound, in experiment [2], the inhibition of aggregation is -19.6% (inactive). Also, the results for the nuclei count in experiment [2] and in experiment [3] were 112% and 135%, respectively. Also, the fluorescence slope in experiment [4] is -0.439 (inactive). Also, the NADPH fluorescence slope in experiment [5] was -4.2e-05 (inactive). In addition, in experiment [6], the slope was 0.00282 (inactive).
With `c1ccc(-c2ccccc2OCCn2cncn2)cc1`, the cell count in experiment [1] was determined as 780. Moreover, the inhibition in experiment [1] is -12.5% (inactive); in experiment [3], -63.6% (inactive); in experiment [7] it was 2.95% (inactive); in experiment [8], 26% (inactive). In experiment [2], the inhibition of aggregation is 22.9% (inactive). Moreover, the nuclei count turned out to be 112% in experiment [2] and 111% in experiment [3]. The fluorescence slope in experiment [4] was -0.485 (inactive). In addition, the NADPH fluorescence slope in experiment [5] was -3e-05 (inactive). The slope in experiment [6] was 0.00513 (inactive).
As for `COCCn1c(SCC(=O)N2CCc3ccccc32)nc2c(c1=O)SC(C)C2` (stereo not drawn), in experiment [1], the cell count stood at 499. For the same compound, the inhibition was -4.4% (inactive) in experiment [1], -0.4% (inactive) in experiment [3], 1.65% (inactive) in experiment [7] and 22.3% (inactive) in experiment [8]. Moreover, the inhibition of aggregation in experiment [2] is 13% (inactive). The nuclei count in experiment [2] worked out at 87.2%; in experiment [3] it was 109%. The fluorescence slope in experiment [4] is -0.45 (inactive). Besides, the NADPH fluorescence slope in experiment [5] was -1.4e-05 (inactive). In experiment [6], the slope was 0.00569 (inactive).
Consider `COc1ccc(-c2nc3cc(NC(=O)Cc4ccc(OC)c(OC)c4)ccc3o2)cc1`, for which the cell count in experiment [1] was determined as 581. For the same compound, the inhibition in experiment [1] was -25.3% (inactive); in experiment [3], -13.5% (inactive); in experiment [7], -9.84% (inactive); in experiment [8], -114% (inactive). For the same compound, the inhibition of aggregation in experiment [2] is -10.5% (inactive). Further, the nuclei count was found to be 88.5% in experiment [2] and 114% in experiment [3]. In experiment [4], the fluorescence slope is -0.468 (inactive). Further, the NADPH fluorescence slope in experiment [5] is -4.6e-05 (inactive). Besides, in experiment [6], the slope is 0.00505 (inactive).
Turning to `Cc1cc(Nc2ccccc2)n(-c2ccccc2)n1`, the cell count in experiment [1] was 329. The inhibition is -3.3% (inactive) in experiment [1], -44.7% (inactive) in experiment [3], -15% (inactive) in experiment [7] and -36.8% (inactive) in experiment [8]. Further, the inhibition of aggregation in experiment [2] is 27.4% (inactive). Further, the nuclei count came to 114% in experiment [2] and 128% in experiment [3]. The fluorescence slope in experiment [4] is -0.499 (inactive). For the same compound, the NADPH fluorescence slope in experiment [5] was -2.4e-05 (inactive). Moreover, in experiment [6], the slope was 0.00371 (inactive).

As usually defined, the inhibition is the change of the read-out against control, counted positive when it falls.
